Compound activity: PubChem, The Scripps Research Institute Molecular Screening Center
MITF primary: human MITF inhibition, primary screen | O75030 | AlphaScreen MITF homodimerization, bead proximity signal | inhibition, % at 2.6 µM | hit rate 0.91% among 650,000 | AID 1259374; in the data active means inhibition above about 50%
FBW7 act: activators of human E3 ligase FBW7; hit rate 0.13% among 650,000; normalized activity (activation), % at 26.1 µM; AID 1259310; Q969H0; AlphaScreen FBW7–phospho-cyclin E peptide binding, activator screen; in the data active means normalized activity above about 1.9%;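 further: purified mutant Fbw7 with reduced substrate affinity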
Target sequence (Q969H0 whole entry, looked up): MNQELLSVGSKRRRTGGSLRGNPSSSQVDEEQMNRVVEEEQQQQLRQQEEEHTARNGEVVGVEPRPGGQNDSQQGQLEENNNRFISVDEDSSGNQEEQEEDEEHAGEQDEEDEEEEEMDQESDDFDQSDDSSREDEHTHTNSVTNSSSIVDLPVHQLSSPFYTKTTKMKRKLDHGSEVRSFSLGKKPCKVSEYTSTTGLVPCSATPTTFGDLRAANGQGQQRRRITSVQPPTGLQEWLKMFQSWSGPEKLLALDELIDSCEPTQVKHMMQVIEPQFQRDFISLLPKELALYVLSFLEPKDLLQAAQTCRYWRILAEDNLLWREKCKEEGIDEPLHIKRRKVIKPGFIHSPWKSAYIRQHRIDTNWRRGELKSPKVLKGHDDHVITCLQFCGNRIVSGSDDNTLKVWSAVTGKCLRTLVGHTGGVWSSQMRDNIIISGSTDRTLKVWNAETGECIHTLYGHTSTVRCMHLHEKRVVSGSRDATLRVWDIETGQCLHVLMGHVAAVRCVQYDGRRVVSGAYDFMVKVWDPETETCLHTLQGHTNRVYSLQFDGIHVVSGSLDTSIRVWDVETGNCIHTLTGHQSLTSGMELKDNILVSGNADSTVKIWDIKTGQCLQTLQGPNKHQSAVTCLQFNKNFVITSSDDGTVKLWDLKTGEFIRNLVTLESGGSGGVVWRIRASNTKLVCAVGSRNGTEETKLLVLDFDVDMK
GPR151 activ: activators of human GPR151; Q8TDV0; PathHunter beta-arrestin GPR151 cells, luminescence; activation, % at 11.2 µM; hit rate 1% among 650,000; AID 1508602; in the data active means activation above about 4.9%
TEAD-YAP block: TEAD-YAP interaction inhibition; HEK-TIYL cells, TEAD-Gal4/YAP UAS-luciferase luminescence; AID 1259422; hit rate 1.4% among 640,000; inhibition, % at 9.12 µM; in the data active means inhibition above about 32%
MITF confirm: confirmation of human MITF inhibitors; shares compounds with MITF primary; AlphaScreen MITF homodimerization, biotin/His-MITF beads; inhibition, % at 2.6 µM; hit rate 16% among 4,700; AID 1259372;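 active means inhibition above a cutoff derived from the DMSO control wells, cut at about 28% in these data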;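 further: inhibitors lower the bead chemiluminescence by keeping MITF from dimerizing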
AlphaScreen DR: counter-screen: compounds optically interfering with AlphaScreen. shares compounds with MITF primary. AlphaScreen optical interference counterscreen, cell-free. IC50, µM. hit rate 6% among 480. AID 1259373; call rule not given here
AlphaScreen intf2: AlphaScreen optical interference, counter-screen. LysRS AlphaScreen counterscreen, signal interference, triplicate. AID 1259376. shares compounds with MITF primary. hit rate 7.6% among 4,700. inhibition, % at 2.6 µM;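 active means inhibition above a cutoff derived from the DMSO control wells, cut at about 30% in these data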
Large screens that a line does not name were inactive (follow-up assays come after a bar, where shown). The list is not random: actives were taken first. Their share in the collection is about 3.4%.

COc1ccc(CN2CCN(Cc3ccc(C(F)(F)F)cc3)CC2)c(OC)c1	MITF primary 67.5 | MITF confirm inactive | AlphaScreen intf2 inactive
c1ccc(CCCN2CCN(Cc3ccncc3)CC2)cc1	MITF primary 69 | MITF confirm inactive | AlphaScreen intf2 inactive
CN(C)C(CNCC(O)COc1ccccc1)c1cccs1 (configuration not stated)	MITF primary 71 | MITF confirm inactive | AlphaScreen intf2 inactive
c1ccc(-c2nc(NCc3cccnc3)c3ncn(-c4ccccc4)c3n2)cc1	none
COCCn1c(=S)[nH]c2cc(C(=O)N3CCCC3)ccc2c1=O	none
Fc1ccc(CN2CCN(Cc3ccco3)CC2)cc1	MITF primary 70 | MITF confirm inactive | AlphaScreen intf2 inactive
COc1ccc(C(=O)NC(=S)NCc2nc3ccccc3[nH]2)cc1	none
FC(F)(F)c1ccc(-c2noc(-c3cc(-c4ccc(Cl)cc4)nc4ccccc34)n2)cc1	MITF primary 56 | MITF confirm inactive | AlphaScreen intf2 inactive
Cc1cccc2cc(-c3nc4ccccc4[nH]3)c(=O)oc12	none
CN1CCCN(CC(=O)N2CCc3ccccc32)CC1	MITF primary 77.6 | MITF confirm inactive | AlphaScreen intf2 inactive
CCOC(=O)C1=C(N)OC2=C(C(=O)CCC2)C1c1ccc(Cl)cc1 (configuration not stated)	MITF primary 89 | MITF confirm inactive | AlphaScreen intf2 inactive
CCc1ccc(CN(C)CCc2ccccn2)cc1	MITF primary 89 | MITF confirm inactive | AlphaScreen intf2 inactive
O=C(c1cccs1)N1CCN(Cc2ccccc2C(F)(F)F)CC1	MITF primary 69.9 | MITF confirm inactive | AlphaScreen intf2 inactive
O=C(O)c1ccc(S(=O)(=O)c2ccc3c(c2)C(=O)NC3=O)cc1	none
COC1CC2CCC(C)C(O)(O2)C(=O)C(=O)N2CCCCC2C(=O)OC(C(C)CC2CCC(O)C(OC)C2)CC(=O)C(C)/C=C(\C)C(O)C(OC)C(=O)C(C)CC(C)/C=C/C=C/C=C/1C (configuration not stated)	none
O=C(c1cccc(Cl)c1)N1CCN(C2CCN(Cc3ccccc3)CC2)CC1	none
COc1cc(NC(=O)c2nn3c(c2Cl)NC(c2cccs2)CC3C(F)(F)F)cc([N+](=O)[O-])c1 (configuration not stated)	MITF primary 74 | MITF confirm inactive | AlphaScreen intf2 inactive
Cc1cccc(C)c1OC(=O)/C=C/c1ccc(Cl)cc1	none
Cc1ccc(-c2nc(-c3cccnc3)no2)c(Cl)c1	none
CCOc1ccccc1CN(C)CCc1ccccn1	MITF primary 89 | MITF confirm inactive | AlphaScreen intf2 inactive
COc1cc2nc(NC(=O)C3=COCCO3)sc2cc1OC	none
O=C(CCc1ccccc1)Nc1nnc(-c2cccs2)s1	MITF primary 55 | MITF confirm inactive | AlphaScreen intf2 inactive
Cc1ccsc1/C=N/Nc1nc(=O)[nH]nc1C	MITF primary 60 | MITF confirm 34 | AlphaScreen intf2 100
COc1cccc(NC(=S)N(CCCN2CCC(C)CC2)Cc2cccs2)c1	MITF primary 79 | MITF confirm inactive | AlphaScreen intf2 inactive
Cn1c(=O)c2ncn(CC(=O)N/N=C/c3cc(Cl)ccc3O)c2n(C)c1=O	none
COc1ccc(CN2CCN(Cc3ccccn3)CC2)c(OC)c1OC	MITF primary 58.7 | MITF confirm inactive | AlphaScreen intf2 inactive
CCOc1ccc(/C=N/NC(=O)c2ccccc2Br)c(OC)c1	none
C=CCNCCOCCOc1ccc(C(C)C)c(C)c1	MITF primary 51.9 | MITF confirm inactive | AlphaScreen intf2 inactive
COc1ccc(CC(=O)NCc2ccc(C)cc2)cc1	none
COc1cccc2cc(C(=O)N3CCC(Cn4cnc5ccccc54)CC3)oc12	MITF primary 60 | MITF confirm inactive | AlphaScreen intf2 inactive
CC1(c2ccccc2Cl)NC(=O)N(Cc2ccccc2C#N)C1=O (configuration not stated)	none
Cc1cccc(CNCc2cc(NC(=O)c3ccccn3)cc(C(=O)N(C)C)c2)c1	MITF primary 69 | MITF confirm inactive | AlphaScreen intf2 inactive
COc1ccc2cc(/C=N/Nc3ccc(S(=O)(=O)O)cc3)ccc2c1	MITF primary 66 | MITF confirm inactive | AlphaScreen intf2 inactive
CCn1c(=O)c2c(nc3n2CCCN3c2ccc(Br)cc2)n(C)c1=O	none
COC(=O)c1cc(S(=O)(=O)Nc2ccc(C(C)C)cc2)cn1C	none
CCOc1ccc(CN2CCN(Cc3ccc(CC)cc3)CC2)cc1	MITF primary 75 | MITF confirm inactive | AlphaScreen intf2 inactive
Cc1cc(O)c(NC(=O)c2ccc(F)cc2)cc1C	none
Cc1ccc(/C=C/C(=O)NCc2ccco2)o1	MITF primary 64 | MITF confirm 66 | AlphaScreen intf2 39
COc1ccccc1OCCN1CCOCC1	MITF primary 54 | MITF confirm inactive | AlphaScreen intf2 inactive
FC(F)(F)c1ccccc1CN1CCN(Cc2ccc3ccccc3c2)CC1	MITF primary 83 | MITF confirm inactive | AlphaScreen intf2 inactive
O=C(c1cc2nc(-c3cccs3)cc(C(F)(F)F)n2n1)N1CCN2CCCC2C1 (configuration not stated)	none
COc1ccc(C(=O)Nc2cc(C)ccc2O)c(OC)c1	none
COc1cc(C(=O)/C=C/Nc2cccc(F)c2)cc(OC)c1OC	none
COc1ccccc1CN1CCN(Cc2ccc3ccccc3c2)CC1	MITF primary 78 | MITF confirm inactive | AlphaScreen intf2 inactive
O=C1CC(N2CCOCC2)C(=O)N1c1cc(C(F)(F)F)ccc1Cl (configuration not stated)	MITF primary 88 | MITF confirm inactive | AlphaScreen intf2 inactive
CC(C)(C)P(=NC(=S)Nc1ccccc1)(N1CCOCC1)N1CCOCC1	none
COc1ccc(-c2cn3c(NC(=O)Cc4ccccc4C)cnc3cn2)cc1	none
COc1ccccc1Nc1c(-c2ccc(C)c(C)c2)c(=O)c1=O	none
COc1ccc(N2CCN(Cc3cc(OC)c(OC)c(OC)c3)CC2)cc1	none
COc1ccc2c(=O)c(-c3ccc4c(c3)OCCO4)coc2c1	none
O=C(CCN1C(=O)c2ccccc2C1=O)CN1CCC(Cn2cnc3ccccc32)CC1	MITF primary 59 | MITF confirm inactive | AlphaScreen intf2 inactive
CC(C)(C)c1ccccc1OCCCN1CCNCC1	MITF primary 59.8 | MITF confirm inactive | AlphaScreen intf2 inactive
Cc1ncoc1C(=O)N1CCC(C(Cc2ccccc2)N(C)C(=O)c2ccoc2C)CC1 (configuration not stated)	none
Cc1ccc(SCCCCN2CCNCC2)cc1	MITF primary 61.0 | MITF confirm inactive | AlphaScreen intf2 inactive
CC(CCc1ccccc1)NCc1nc2ccsc2c(=O)[nH]1 (configuration not stated)	MITF primary 51.6 | MITF confirm inactive | AlphaScreen intf2 inactive
COc1ccc(NC(=O)N(C(C)C)C2CCN(C(C)=O)CC2)c(OC)c1	none
